Source: PubChem (National Center for Advancing Translational Sciences (NCATS))
A selection: hits, their analogues and other compounds. The true share with any hit is near 2.9%.
D3 antag = blocks the human D3 dopamine receptor. max response, negative = inhibition, %. D3R cells, DiscoveRx beta-arrestin luminescence, antagonist mode; hits give low values. AID 652054. 2.5% of 360,000 active; in the data active = max response below about -50%; inconclusive = no clear call, values can overlap the other calls
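Cells plated overnight at 1500 cells/well, then exposed to library compounds with dopamine controls for 90 minutes at 37 degrees C. DiscoveRx reagent added for 30–60 minutes at room temperature; luminescence read, quantitative HTS format.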
TRPML1 agonist = agonists of human TRPML1 channel; TRPML1-expressing cells, Ca2+ dye fluorescence, FDSS; activation, % (concentration not given with the values); 0.12% of 410,000 active; in the data active = activation above about 50%; inconclusive = mostly about 30% to 49%
Target sequence (Q9GZU1 whole entry, looked up): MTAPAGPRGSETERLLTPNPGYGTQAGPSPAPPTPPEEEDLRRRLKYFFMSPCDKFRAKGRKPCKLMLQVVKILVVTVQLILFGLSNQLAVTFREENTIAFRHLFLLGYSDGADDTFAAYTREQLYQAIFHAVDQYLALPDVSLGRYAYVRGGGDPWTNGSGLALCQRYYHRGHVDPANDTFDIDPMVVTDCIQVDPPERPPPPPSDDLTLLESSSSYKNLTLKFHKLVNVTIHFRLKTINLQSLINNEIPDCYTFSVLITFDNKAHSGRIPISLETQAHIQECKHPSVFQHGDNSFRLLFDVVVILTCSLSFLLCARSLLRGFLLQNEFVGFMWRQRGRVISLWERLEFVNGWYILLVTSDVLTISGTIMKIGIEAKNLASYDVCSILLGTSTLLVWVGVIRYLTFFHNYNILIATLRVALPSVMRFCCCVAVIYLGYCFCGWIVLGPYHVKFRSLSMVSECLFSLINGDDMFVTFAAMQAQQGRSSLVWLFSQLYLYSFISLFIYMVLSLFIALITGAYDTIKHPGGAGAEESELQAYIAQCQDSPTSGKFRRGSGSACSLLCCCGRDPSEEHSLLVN
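Agonist activity was taken from a 110 s kinetic Ca2+ dye read on the FDSS after pinning compounds onto TRPML1-DL cells. The cells were seeded at 1,500/well with Tet inducer, incubated about 16 h, then dye-loaded at room temperature.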
TRPML1 blocker = inhibitors of human TRPML1 channel; AID 624415; 0.02% of 390,000 active; activity change, negative = inhibition, % (test concentration not listed); TRPML1-inducible cells, Ca2+ dye fluorescence, FDSS; hits give low values; inhibition of EC80 agonist-evoked calcium signal; in the data active = activity change below about -50%; inconclusive = between about -30% and that limit;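 note: stimulus is agonist 54-4 at its EC80 concentration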
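Tet-induced TRPML1-DL cells loaded with Ca8 no-wash calcium dye were read kinetically on FDSS. Compound addition was followed by EC80 agonist 54-4 (4 uM final); inhibition was read over 110 s.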
DRD3 agonist = D3 dopamine receptor (human) agonism. D3R DiscoveRx beta-arrestin cells, luminescence, 90 min. 0.58% of 410,000 active. P35462. AID 652048. max activation, %; in the data active = max activation above about 30%
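Agonist mode: compounds and dopamine controls were applied to plated cells for 90 min at 37 degrees C after an overnight attachment at 1500 cells/well. Luminescent read-out followed 30 - 60 minutes at room temperature with DiscoveRx detection reagent.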
Large screens that a line does not name were inactive; ! = a repeat was not active.

Cc1ccc2nc(-c3ccc(NC(=O)COc4c(C)ccc(C)c4C)cc3)sc2c1	none (no result: D3 antag)
CC1CCCN(c2c([N+](=O)[O-])c(=O)oc3ccccc23)C1 (configuration not stated)	none
Cc1ccccc1NC(=O)c1ccc(NS(=O)(=O)c2cc(C(C)(C)C)cc(C)c2C)cc1	D3 antag -57
Cc1ccccc1C1C(C#N)=C2N=C(N)c3ccccc3N2C2=C1C(=O)CCC2 (configuration not stated)	none
C[n+]1c2cc(N)ccc2cc2ccc(N)cc21	D3 antag inconclusive, TRPML1 agonist 104, TRPML1 blocker inconclusive
COc1cccc(NS(=O)(=O)c2cc(-c3cnc(C4CC4)o3)ccc2C)c1	none (no result: D3 antag)
CCOC(=O)C1CCCN(C(=O)c2cnn3c(C(F)(F)F)cc(-c4ccccc4)nc23)C1 (configuration not stated)	none
COc1ccc(C(=O)NCc2nc(-c3cccc(C)c3)no2)cc1OC	none (no result: D3 antag)
O=C(Nc1nc(N2C(=O)c3ccccc3C2=O)n(-c2ccccc2)n1)c1ccc(F)cc1	D3 antag -55
Cc1cc2nc(-c3cccc(NC(=O)c4cccc5ccccc45)c3)oc2cc1C	none (no result: D3 antag)
CCN(CC)C(=O)c1ccc2nc(-c3ccccc3)c(-c3ccccc3)nc2c1	none
CCN1CCN(c2ncnc3c2c(-c2ccccc2)cn3-c2ccc(F)cc2)CC1	D3 antag -55
Cc1ccc(OCC(=O)Nc2nnc(S(=O)(=O)N3c4ccccc4CC3C)s2)cc1 (configuration not stated)	none (no result: D3 antag)
Cn1cccc1C(=O)NC(=O)COC(=O)c1ccc(S(C)(=O)=O)cc1	none
Cc1ccc(-n2c(CCc3nc4ccccc4[nH]3)n[nH]c2=S)cc1	D3 antag -51
Cc1[nH]c2ccc(C(=O)NCCN3CCCCCC3)cc2c1C	D3 antag -70
O=C(c1cccnc1)N1C2CCC1CC(O)(c1ccc(F)cc1)C2 (configuration not stated)	D3 antag -57
O=C(CN1CCCCCC1)Nc1cc(C(F)(F)F)ccc1Cl	D3 antag -77.4
COc1ccccc1OCCCCCCN1CCOCC1	none
O=C(CN1CCN(c2ccccc2)CC1)Nc1cccc(C(F)(F)F)c1	D3 antag -50
C[N+](C)(CCCCCC[N+](C)(C)C1c2ccccc2-c2ccccc21)C1c2ccccc2-c2ccccc21	none (no result: D3 antag, TRPML1 agonist, TRPML1 blocker)
COc1ccc(NC(=S)N(CCCN2CCCC(C)C2)Cc2cccs2)cc1 (configuration not stated)	D3 antag -82
COc1ccc(CNC(=O)C2CC(c3ccc(OC)cc3)=NO2)cc1 (configuration not stated)	none
CCC(C)NCCOCCOc1ccc(Cl)c(C)c1C (configuration not stated)	D3 antag -64.0
CC1CCN(CCCNC(=O)COc2cc(=O)n(C)c3ccccc23)CC1	D3 antag -75
O=C1C=C(NCc2ccccc2)c2ccccc2C1=O	D3 antag -70.7
O=C(CSc1nc2c([nH]c3ccccc32)c(=O)n1-c1cccc(Cl)c1)N1CCc2ccccc21	none (no result: D3 antag)
Cc1ccc(C(=O)NCC(=O)NCCSc2ccc(Br)cc2)cc1	D3 antag -57
O=C(C[C@H]1CC[C@H]2[C@@H](COC[C@@H](O)CN2S(=O)(=O)c2ccccc2)O1)N[C@@H]1CCN(Cc2ccccc2)C1	D3 antag -71 (no result: TRPML1 agonist, TRPML1 blocker)
Oc1c(C(Nc2nccs2)c2ccc(C(F)(F)F)cc2)ccc2cccnc12 (configuration not stated)	DRD3 agonist 39
Cc1ccc(C(=O)Sc2cccccc2=O)cc1	D3 antag -94
CN(c1ccccc1)S(=O)(=O)c1ccc(C(=O)Nc2nnc(-c3ccc(F)cc3)o2)cc1	D3 antag -88
N#C/C(=C\c1ccc(N2CCCCC2)o1)C(=O)Nc1cccc(Br)c1	TRPML1 agonist 119, TRPML1 blocker inconclusive
O=C(CN1C(=O)c2ccccc2S1(=O)=O)NC1CCCC1	D3 antag -52
N#C/C(=C/c1ccc(N2CCCC2)c([N+](=O)[O-])c1)c1nc2ccccc2[nH]1	D3 antag inconclusive
C=C[C@]1(C)C[C@@H](OC(=O)CSCCN(CC)CC)[C@]2(C)C(C)CC[C@]3(CCC(=O)[C@H]32)[C@@H](C)[C@@H]1O (some centres not stated)	D3 antag -89!
Cc1ccc(CNC(=O)c2ccc([N+](=O)[O-])o2)cc1	none
CCN(Cc1ccccc1)Cc1c(O)ccc2oc(C)c(C(=O)Nc3ccccc3C)c12	none (no result: D3 antag)
COc1ccc2cc3cc(C(=O)NCCN4CCN(Cc5ccccc5)CC4)oc3nc2c1	D3 antag -61
O=C(Cn1c(=O)c2cccn2c2ccc(F)cc21)NCCCN1CCN(c2ccccc2F)CC1	D3 antag -92
CCc1ccc(NC(=O)Cn2ccn(-c3ccc(C)c(C)c3)c(=O)c2=O)cc1	none (no result: D3 antag)
S=C(NN=C1C2CC3CC(C2)CC1C3)Nc1ccccc1	D3 antag -66
COc1cc(/C=C/c2ccc3cccc(O)c3n2)ccc1O	D3 antag -51.9
Cc1ccc(-c2noc(-c3ccc(NCc4ccco4)c([N+](=O)[O-])c3)n2)cc1	TRPML1 blocker inconclusive (no result: D3 antag)
CCOc1cc(C(=O)OCC(=O)c2c(N)n(C)c(=O)n(C)c2=O)cc(OCC)c1OCC	DRD3 agonist 33
Cc1nnsc1C(=O)Oc1ccccc1Cl	none (no result: D3 antag)
CCc1nc2ccc(C(=O)NCCCN3CCN(c4ccccc4F)CC3)cc2nc1CC	D3 antag -66
CCN1CCN(CCCNC(=O)Cn2nc(C)n3nc(-c4ccccc4)cc3c2=O)CC1	none
CCCCN(CCCC)S(=O)(=O)c1ccc(C(=O)Nc2nnc(COC)o2)cc1	D3 antag -93
CCOc1c2c(c(-c3ccc4c(c3)OCO4)c3cc(OC)c(OC)cc13)C(=O)OC2	none (no result: D3 antag, TRPML1 blocker, DRD3 agonist)
Cc1ccc(C(=O)OCCN(C)Cc2ccccc2)cc1	none
C[n+]1c2cc(N)ccc2cc2ccc(N)cc21 (tested in a mixture with another compound)	none (no result: D3 antag, TRPML1 agonist, TRPML1 blocker)
O=C(NCCCN1CCOCC1)NC1CCCCC1	none
O=C(NCc1cccnc1)c1cc(C2CCCN(C(=O)c3cccs3)C2)on1 (configuration not stated)	D3 antag -123 (no result: TRPML1 blocker)
O=C(CSc1nc(-c2ccccc2)[nH]c1-c1ccccc1)Nc1ccc2c(c1)OCO2	none (no result: D3 antag)
O=C(NCCNCc1ccc(F)cc1)c1ccco1	D3 antag -66
Cc1ccc2nccc(/C=C/c3ccc(N(C)C)cc3)c2c1	none (no result: D3 antag, TRPML1 blocker, DRD3 agonist)
CC(C)(C)OC(=O)N1CCC(c2c(C(=O)N3CCN(c4ccccn4)CC3)cnn2-c2cccc(F)c2)CC1	none (no result: D3 antag)
Cc1cc[n+](C2CCCCC2)c2ccccc12	none (no result: D3 antag, TRPML1 blocker, DRD3 agonist)
